An excerpt weighted towards active compounds, which were near 11% of everything screened.
PNC inhibitor – inhibitors of perinucleolar compartment assembly; PC3M PTB-GFP, PNC prevalence imaging, 16 h; active compounds read low; activity change (PNC), negative = inhibition, % at 10 µM; 3.1% of 140,000 active;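 active = readout at or below -70, meaning at least 70% loss of cells showing the perinucleolar compartment, a nuclear body marking cancer cells; inconclusive = readout between -30 and a set limit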;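 also: plate controls were DMSO wells for no effect and camptothecin positive control wells for full effect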
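PC3M cells stably expressing PTB-GFP, 750–1000 cells/well, treated 16 h at 37 °C with compound (23 nl of library stock), in duplicate. After paraformaldehyde fixation and Hoechst stain, imaged at 20x; PNC prevalence scored by image analysis.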
ALDH1A1 inh – ALDH1A1 (human) enzyme inhibition; P00352; AID 1030; Potency, µM (doses to about 75.3 µM), without a hit: at the top dose activity, negative = inhibition, actives largely listed as inhibitors; 7.3% of 220,000 active; Purified ALDH1A1, NADH fluorescence, propionaldehyde substrate;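 also: potency is read from the fitted curve at half-maximal effect; plate controls were no enzyme wells and a reference inhibitor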
Target sequence (P00352 whole entry, looked up): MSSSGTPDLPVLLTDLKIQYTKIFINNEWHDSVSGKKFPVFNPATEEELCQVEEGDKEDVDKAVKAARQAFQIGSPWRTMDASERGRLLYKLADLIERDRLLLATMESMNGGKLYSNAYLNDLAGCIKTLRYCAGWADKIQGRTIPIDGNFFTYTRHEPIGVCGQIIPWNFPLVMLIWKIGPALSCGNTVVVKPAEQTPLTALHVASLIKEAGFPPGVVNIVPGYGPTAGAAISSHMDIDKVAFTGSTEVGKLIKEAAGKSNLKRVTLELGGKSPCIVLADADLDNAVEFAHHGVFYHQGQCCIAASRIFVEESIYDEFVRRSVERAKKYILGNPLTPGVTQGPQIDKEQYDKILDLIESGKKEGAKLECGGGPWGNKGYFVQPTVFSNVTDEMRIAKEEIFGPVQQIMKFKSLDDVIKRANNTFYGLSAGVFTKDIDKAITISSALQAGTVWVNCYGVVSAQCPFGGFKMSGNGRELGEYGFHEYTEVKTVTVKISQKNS
HPGD inh – blocks human HPGD enzyme activity; purified HPGD, NADH fluorescence kinetic, PGE2 substrate; Potency, µM, without a hit: top-dose activity change, negative = inhibition, hits mostly inhibitors; 4.3% of 150,000 active; AID 894; also: potency is read from the fitted curve at half-maximal effect
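20 nM HPGD preincubated 15 min at room temperature with compound in 50 mM Tris-HCl pH 8, 0.01% Tween 20. Started with 1 mM NAD+ and 30 uM prostaglandin E2; NADH fluorescence (360/450 nm) read 5 times over 30-s intervals, last minus first.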
The depositor's hits bear a star; ? = inconclusive; · = no result given; [ ] = dose if it differs, or a comment. Unless noted, calls follow the shape of the dose curve; as a rule, active = well fitted inhibition curve with a large enough effect (not every such curve was filed as active); inconclusive = small, poorly fitted or top-dose-only effect, or another doubt; inactive = no such curve, though single readings can be large or run the other way. Unless noted, % is scaled to controls: 0 for no effect and ±100 for the full control effect.

SMILES	PNC inhibitor	ALDH1A1 inh	HPGD inh
CCCNC(=O)c1nc(C)n(-c2ccc([N+](=O)[O-])cc2)n1	·	13%	·
COc1ccc(-n2nnnc2SCC(=O)N2CCCc3ccccc32)cc1OC	0	25µM*	-15%
Cc1cc(C(=O)N2CCN(c3ccc([N+](=O)[O-])cc3)CC2)no1	?	-10%	-1%
COc1ccccc1C(C)NC(=O)CCOc1cccc(C)c1 (stereo not drawn)	·	7%	·
CC1(C)OC(c2ccccc2)=C/C(=C/C=C2C(=O)c3ccccc3C2=O)O1	·	-15%	·
O=C(/C=C/c1c[nH]c2ccccc12)c1ccccc1	31	3.2µM*	16µM*
Cc1noc(C)c1-c1cc(N(C)C)ncn1	·	7%	-13%
Cn1c(=O)c2[nH]c(CS(=O)(=O)Cc3nc4c([nH]3)c(=O)n(C)c(=O)n4C)nc2n(C)c1=O	·	?	-17%
COc1ccc(Cn2nc(-c3ccccc3)c(N3CCCCC3)cc2=O)cc1	·	-15%	·
CN1C(=O)S/C(=C\c2ccc(-n3cncn3)cc2)C1=O	·	-1%	·
Cc1ccc(/C=C/C(=O)Nc2ccc(Oc3ccccc3)cc2)o1	31	24µM*	25µM*
CCOc1cc(/C=C2/C(=N)N3OC(C)=CC3=NC2=O)ccc1OCCOc1ccccc1	-21	?	?
O=C(O)c1ccc(COc2ccc(CO)cc2Cl)cc1	21	15%	16µM*
CC(C)C(NC(=O)C1CCCCC1)C(=O)NCCc1ccccc1 (stereo not drawn)	·	6%	·
Cc1c(O)ccc2c1OCO2	·	-2%[13.5 µM]	·
O=C(CSc1nncn1-c1cccnc1)N(c1ccccc1)c1ccccc1	·	16µM*	·
Cc1ccccc1NS(=O)(=O)c1ccc(F)cc1	-97*	3%	2%
CCN1CCC(=NNC(=O)c2ccco2)CC1	-25	?	-14%
COCC1=Cc2cc3c(cc2C(C(C(=O)OC)C(=O)OC)N1C(=O)OC)OCO3 (stereo not drawn)	·	-5%	0%
COc1cc2c(cc1OC)C(c1ccccc1)N(S(C)(=O)=O)CC2 (stereo not drawn)	·	-1%	·
Cc1cc(C)n(CCc2nc(-c3ccc(C)o3)cs2)n1	?	4µM*	25µM*
Cc1cc(C(=O)COC(=O)c2ccc(O)cc2)c(C)n1CC1COc2ccccc2O1 (stereo not drawn)	-81*	?	-5%
O=C1NN(c2ccccc2)C(=O)/C1=C/c1cccs1	6	?	-21%
COc1cc(N/C=C(\C(C)=O)c2ccccc2)cc(OC)c1	?	?	-27%
C#Cc1ccc([C@@H]2C=C(C(=O)N3CCN(Cc4ccc5c(c4)OCO5)CC3)O[C@H](OCC)[C@H]2CCCO)cc1	·	-11%	·
SMILES	PNC inhibitor	ALDH1A1 inh	HPGD inh
CNC(=O)COc1cccc(C(=O)NCc2ccccc2)c1	?	7%	·
COC(=O)c1c(NC(=O)CC2NCCNC2=O)sc2c1CCCC2 (stereo not drawn)	?	?	-2%
O=C(Nc1ccccc1C(=O)Nc1ccccc1C(=O)NCc1ccco1)c1ccco1	?	-4%	-24%
CN1CCN(Cc2ccc(OCc3ccccc3)cc2)CC1	-86*	-5%	0%
Cc1ccc(O)c(C2=NNC(O)(C(F)(F)F)C2)c1 (stereo not drawn)	27	9%	25µM*
COc1ccc(C2c3[nH]c4ccccc4c3CCN2C(=O)c2ccc(=O)n(C)n2)c(F)c1 (stereo not drawn)	·	-9%	·
CCOC(=O)CCC(=O)NCc1ccc2c(c1)cc(C)n2C	52	-7%	?
CCOc1ccccc1N1C(=O)CC(Nc2ccc(N3CCOCC3)cc2)C1=O (stereo not drawn)	12	7.9µM*	-16%
COc1ccc(-c2nnc(SCC(=O)N3CCc4ccccc4C3)o2)cc1	-5	?	?
O=C(NNC(=S)Nc1ccccc1)c1ccc2ncccc2c1	·	22µM*	·
COc1cc(/C=C/C(=O)c2cccs2)cc(OC)c1OC	·	10µM*	28µM*
CC#C[C@]1(O)CC[C@H]2C3CCC4=CC(=O)CCC4=C3[C@@H](c3ccc(N(C)C)cc3)C[C@@]21C (stereo partly drawn)	·	6%	-8%
COc1cc2c(cc1OC)C(c1cc3cc4c(cc3[nH]c1=O)OCO4)N(C(=O)C1CC1)CC2 (stereo not drawn)	-100*	?	?
CCCCCCCCCCCCCC(=O)N[C@@H](C)[C@H](O)c1ccccc1	·	0%	-11%
O=C(Cc1ccc(S(=O)(=O)N2CCCCC2)s1)Nc1cccc2ccccc12	34	-2%	2%
COCC1C2CC[C@H]3C(OCc4ccc(F)cc4C(F)(F)F)OC[C@]4(C)[C@H]3C2=C(CN4C(=O)OC(C)(C)C)[C@H](C)C1COC (stereo partly drawn)	·	-4%	-10%
Cc1ccc(CN2CCN(/N=C/c3cc(Br)cc(Br)c3O)CC2)cc1	2	?	-14%
COc1ccc2c(c1)C(=O)[C@@H](OC(=O)NC1CCCC1)[C@H](c1ccc(OC)c(Br)c1)O2	·	-8%	-6%
Cc1ccc(S(=O)(=O)N2CCOCC2)cc1C(=O)c1nccn1C	·	19µM*	·
O=C(Nc1nnc(SCc2ccc(Cl)cc2)s1)C1CCCO1 (stereo not drawn)	?	3%	-11%
CCS(=O)(=O)N1CCN(c2ccc(C(=O)NC3C4CC5CC(C4)CC3C5)cc2[N+](=O)[O-])CC1 (stereo not drawn)	-13	7.1µM*	-1%
COC(=O)N/N=C/c1cn(Cc2ccccc2Cl)c2ccccc12	?	-4%	-11%
S=C([S-])NCCNC(=S)[S-].[Zn+2]	·	11µM*	10µM*
COc1cc(C)ccc1OCCOc1c(Cl)cc(Cl)cc1Cl	?	6%	·
O=S1(=O)c2ccccc2N=NN1Cc1ccc(Cl)cc1	8	2.4µM*	28µM*
SMILES	PNC inhibitor	ALDH1A1 inh	HPGD inh
CCNC(=O)c1ccc(C2SCC(=O)N2Cc2ccco2)cc1 (stereo not drawn)	85	-8%	-25%
COC(=O)c1ccccc1S(=O)(=O)N(CCCN1CCOCC1)Cc1cccs1	19	?	0%
O=C(NNC(=S)Nc1cccc(C(F)(F)F)c1)c1cccc(Cl)c1	-23	22µM*	-8%
Cc1ccc(/C=C/C(=O)N2CCCC(C)C2)cc1 (stereo not drawn)	-20	?	1.6µM*
CC(C)c1nc(N2CCOCC2)c(C#N)c2c1CCCC2	23	?	?
O=C(NCc1ccccc1)c1ccccc1C(=O)c1ncc[nH]1	·	3%	·
CN(Cc1ccco1)c1ccnc(-c2ccoc2)n1	·	?	-18%
O=C(c1ccc2nc(-c3ccco3)c(-c3ccco3)nc2c1)N1CCN(c2ccccc2)CC1	-12	8.9µM*	?
N#C/C(=C\c1c[nH]c2ccccc12)c1nnc2n1CCCCC2	2	-14%	13µM*
CCOc1ccc(-n2cccc2C=O)cc1	6	?	-12%
COC(=O)c1cc(CSc2nc3ccccc3[nH]2)oc1C	-17	-6%	-6%
O=c1cc(-c2cccc(O)c2)oc2ccc(O)cc12	·	?	7.1µM*
Cc1ccc(C2CCN(C(=O)Nc3ccccc3)C2)cc1 (stereo not drawn)	?	-7%	-20%
CCN(CC)c1nc(N)c2c(N)nc3c(c2c1C#N)CC(c1ccccc1)O3 (stereo not drawn)	20	?	?
COc1ccccc1N1CCN(C(=O)c2ccc(CN3CCc4ccccc4C3)cc2)CC1	56	-3%	-6%
CCc1ccccc1N1CC23C=CC(O2)C(C(=O)O)C3C1=O (stereo not drawn)	-5	-5%	-5%
COc1ccc(S(=O)(=O)NCc2ccccc2)cc1	?	?	-15%

Screening results (PubChem BioAssay)
